# Assay results as given in PubChem BioAssay AID1159580 (chemical genetic matrix, 2015).
# Screen size: about 5,500 compounds; about 2,000 (36%) were called active. About 18% were inconclusive and are not listed. This is one part of the list. Values without a mark were called inactive. Rule as the data show it: active = normalized growth mostly below about 0.91 (no sharp cut-off); inconclusive = no clear call, values can overlap the other calls; inactive = mostly above about 0.92.
# Test: chemical genetic growth profiling, strain panel (AID 1159580);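 also: tested at 20 µM; growth read once vehicle control cultures reached saturation at 30 °C; 1 = growth at the plate median or of vehicle wells; lower values mean less growth of the strain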
# Settings: S. cerevisiae deletion strains, growth OD
# [1] = locus YHR030C, strain SLT2, active compounds read low
# [2] = locus YHR079C, strain IRE1, active compounds read low
# [3] = locus YJL095W, strain BCK1, active compounds read low
# [4] = locus YJR066W, strain TOR1, active compounds read low
# [5] = locus YLR113W, strain HOG1, active compounds read low
# [6] = locus YNL183C, strain NPR1, active compounds read low
# [7] = locus YOR231W, strain MKK1, active compounds read low
# [8] = locus YPL256C, strain CLN2, active compounds read low
# [9] = locus YAL013W, strain DEP1, active compounds read low
# [10] = locus YDR150W, strain NUM1, active compounds read low
# [11] = locus YJR075W, strain HOC1, active compounds read low
# [12] = locus YMR263W, strain SAP30, active compounds read low
# [13] = locus YNL153C, strain GIM3, active compounds read low
# [14] = locus YNL322C, strain KRE1, active compounds read low
# [15] = locus YPL055C, strain LGE1, active compounds read low
# [16] = locus YPL241C, strain CIN2, active compounds read low
# [17] = locus YAL040C, strain CLN3, active compounds read low
# [18] = locus YCL061C, strain MRC1 (second series), active compounds read low
# [19] = locus YDR363W, strain ESC2, active compounds read low
# [20] = locus YER002W, strain NOP16, active compounds read low
# [21] = locus YNL197C, strain WHI3, active compounds read low
# [22] = locus YNL224C, strain SQS1, active compounds read low
# [23] = locus YOR083W, strain WHI5 (second series), active compounds read low
smiles,measurement,setting,value
CC(=O)NCCCS(=O)(=O)O,normalized growth,"locus YAL021C, strain ccr4, active compounds read low",0.994
same,normalized growth,"locus YAL026C, strain drs2, active compounds read low",1.02
same,normalized growth,"locus YAL030W, strain snc1, active compounds read low",1.01
same,normalized growth,"locus YBL061C, strain skt5, active compounds read low",1.01
same,normalized growth,"locus YBR009C, strain hhf1, active compounds read low",1.02
same,normalized growth,"locus YBR023C, strain chs3, active compounds read low",1.02
same,normalized growth,"locus YBR171W, strain sec66, active compounds read low",1.03
same,normalized growth,"locus YBR231C, strain swc5, active compounds read low",1.02
same,normalized growth,"locus YBR279W, strain paf1, active compounds read low",1.02
same,normalized growth,"locus YCL011C, strain gbp2, active compounds read low",1.01
same,normalized growth,"locus YCL016C, strain dcc1, active compounds read low",1.02
same,normalized growth,"locus YCL061C, strain MRC1, active compounds read low",1.02
same,normalized growth,"locus YCL069W, strain vba3, active compounds read low",1.01
same,normalized growth,"locus YCR088W, strain abp1, active compounds read low",1.01
same,normalized growth,"locus YDL005C, strain med2, active compounds read low",1.01
same,normalized growth,"locus YDL040C, strain nat1, active compounds read low",1.02
same,normalized growth,"locus YDR001C, strain nth1, active compounds read low",1.01
same,normalized growth,"locus YDR069C, strain doa4, active compounds read low",1.01
same,normalized growth,"locus YDR137W, strain rgp1, active compounds read low",1.03
same,normalized growth,"locus YDR159W, strain sac3, active compounds read low",1.01
same,normalized growth,"locus YDR195W, strain ref2",1.02
same,normalized growth,"locus YDR297W, strain sur2, active compounds read low",1.01
same,normalized growth,"locus YDR334W, strain swr1, active compounds read low",1.01
same,normalized growth,"locus YDR335W, strain msn5, active compounds read low",1.01
same,normalized growth,"locus YDR392W, strain spt3, active compounds read low",0.984
same,normalized growth,"locus YEL003W, strain gim4, active compounds read low",1.01
same,normalized growth,"locus YEL037C, strain rad23, active compounds read low",1.01
same,normalized growth,"locus YEL061C, strain CIN8 (second series), active compounds read low",1
same,normalized growth,"locus YER015W, strain faa2, active compounds read low",1.01
same,normalized growth,"locus YER016W, strain bim1, active compounds read low",1.02
same,normalized growth,"locus YER111C, strain swi4, active compounds read low",1.02
same,normalized growth,"locus YER155C, strain BEM2 (second series), active compounds read low",1.04
same,normalized growth,"locus YFR010W, strain ubp6, active compounds read low",1.01
same,normalized growth,"locus YGL167C, strain pmr1, active compounds read low",1.01
same,normalized growth,"locus YGL173C, strain kem1, active compounds read low",1.02
same,normalized growth,"locus YGL227W, strain vid30, active compounds read low",1.02
same,normalized growth,"locus YGL240W, strain doc1, active compounds read low",1.02
same,normalized growth,"locus YGL253W, strain hxk2, active compounds read low",1.01
same,normalized growth,"locus YHR013C, strain ard1, active compounds read low",1.05
same,normalized growth,"locus YHR027C, strain rpn1, active compounds read low",1.01
same,normalized growth,[1],1.03
same,normalized growth,[2],1.04
same,normalized growth,"locus YHR142W, strain chs7, active compounds read low",1.01
same,normalized growth,"locus YJL092W, strain hpr5, active compounds read low",1.01
same,normalized growth,"locus YJL095W, strain BCK1 (second series), active compounds read low",1.01
same,normalized growth,[3],1.01
same,normalized growth,"locus YJL115W, strain asf1, active compounds read low",1.01
same,normalized growth,"locus YJL129C, strain trk1, active compounds read low",1.01
same,normalized growth,"locus YJL154C, strain vps35, active compounds read low",1.01
same,normalized growth,"locus YJL164C, strain tpk1, active compounds read low",1
same,normalized growth,"locus YJL166W, strain qcr8, active compounds read low",1.02
same,normalized growth,"locus YJL187C, strain SWE1, active compounds read low",1.01
same,normalized growth,[4],0.989
same,normalized growth,"locus YKL160W, strain elf1, active compounds read low",1.02
same,normalized growth,"locus YKR026C, strain gcn3, active compounds read low",0.993
same,normalized growth,"locus YKR091W, strain srl3, active compounds read low",1.02
same,normalized growth,"locus YLL001W, strain dnm1, active compounds read low",1.02
same,normalized growth,"locus YLL026W, active compounds read low",1.02
same,normalized growth,"locus YLL041C, strain sdh2, active compounds read low",1.01
same,normalized growth,"locus YLR027C, strain aat2, active compounds read low",1.02
same,normalized growth,[5],0.97
same,normalized growth,"locus YLR221C, strain rsa3, active compounds read low",1.01
same,normalized growth,"locus YLR258W, strain gsy2, active compounds read low",1.01
same,normalized growth,"locus YLR262C, strain YPT6 (second series), active compounds read low",1.02
same,normalized growth,"locus YLR320W, strain mms22, active compounds read low",1.01
same,normalized growth,"locus YLR342W, strain FKS1, active compounds read low",1.01
same,normalized growth,"locus YLR357W, strain rsc2, active compounds read low",1.06
same,normalized growth,"locus YLR370C, strain arc18, active compounds read low",1.01
same,normalized growth,"locus YLR384C, strain iki3, active compounds read low",1.02
same,normalized growth,"locus YML120C, strain ndi1, active compounds read low",1.01
same,normalized growth,"locus YMR058W, strain fet3, active compounds read low",1.02
same,normalized growth,"locus YMR125W, strain sto1, active compounds read low",1.03
same,normalized growth,"locus YMR129W, active compounds read low",1
same,normalized growth,"locus YMR205C, strain PFK2, active compounds read low",1.03
same,normalized growth,"locus YMR231W, strain pep5, active compounds read low",1.01
same,normalized growth,"locus YNL071W, strain lat1, active compounds read low",1.02
same,normalized growth,[6],1
same,normalized growth,"locus YNL209W, strain ssb2, active compounds read low",1.01
same,normalized growth,"locus YNL248C, strain rpa49, active compounds read low",1.01
same,normalized growth,"locus YNL322C, strain KRE1 (second series), active compounds read low",1.01
same,normalized growth,"locus YNR049C, strain mso1, active compounds read low",1.02
same,normalized growth,"locus YOR001W, strain rrp6, active compounds read low",1.01
same,normalized growth,"locus YOR070C, strain gyp1, active compounds read low",1.01
same,normalized growth,"locus YOR080W, strain dia2, active compounds read low",1.01
same,normalized growth,"locus YOR083W, strain WHI5, active compounds read low",0.998
same,normalized growth,"locus YOR106W, strain vam3, active compounds read low",1.01
same,normalized growth,[7],1.02
same,normalized growth,"locus YOR265W, strain rbl2, active compounds read low",1.01
same,normalized growth,"locus YOR270C, strain vph1, active compounds read low",1.04
same,normalized growth,"locus YOR290C, strain snf2, active compounds read low",1.01
same,normalized growth,"locus YPL051W, strain arl3, active compounds read low",1.01
same,normalized growth,"locus YPL078C, strain atp4, active compounds read low",1.02
same,normalized growth,"locus YPL106C, strain sse1, active compounds read low",1.02
same,normalized growth,"locus YPL240C, strain hsp82, active compounds read low",1.01
same,normalized growth,[8],1.02
CCCCCCNC(=O)NCCCCCC,normalized growth,[9],0.958
same,normalized growth,"locus YBR229C, strain ROT2, active compounds read low",0.931
same,normalized growth,"locus YDL101C, strain DUN1, active compounds read low",0.983
same,normalized growth,"locus YDL134C, strain PPH21, active compounds read low",0.925
same,normalized growth,[10],0.931
same,normalized growth,"locus YEL061C, strain CIN8, active compounds read low",0.939
same,normalized growth,"locus YGR078C, strain PAC10, active compounds read low",0.933
same,normalized growth,[1],0.858
same,normalized growth,"locus YHR087W, strain rtc3, active compounds read low",0.955
same,normalized growth,"locus YJR043C, strain POL32, active compounds read low",0.942
same,normalized growth,[11],0.894
same,normalized growth,"locus YLR039C, strain RIC1, active compounds read low",0.76 (active)
same,normalized growth,"locus YLR058C, strain SHM2 (second series), active compounds read low",0.933 (active)
same,normalized growth,"locus YLR085C, strain ARP6, active compounds read low",0.881
same,normalized growth,"locus YLR262C, strain YPT6, active compounds read low",0.723 (active)
same,normalized growth,"locus YML094W, strain GIM5, active compounds read low",0.991
same,normalized growth,"locus YMR219W, strain ESC1, active compounds read low",0.924 (active)
same,normalized growth,[12],0.98
same,normalized growth,[13],0.986
same,normalized growth,"locus YNL298W, strain CLA4 (second series), active compounds read low",0.991
same,normalized growth,[14],0.914 (active)
same,normalized growth,"locus YNR030W, strain Alg12, active compounds read low",0.918
same,normalized growth,"locus YOL006C, strain TOP1, active compounds read low",0.858
same,normalized growth,[15],0.959
same,normalized growth,[16],0.982
same,normalized growth,"locus YPR135W, strain CTF4, active compounds read low",0.824
CC(C)(CO)C(O)C(=O)NCCC(=O)NCCSSCCNC(=O)CCNC(=O)C(O)C(C)(C)CO (centres undefined),normalized growth,[1],0.954
same,normalized growth,[2],0.973
same,normalized growth,[3],0.968
same,normalized growth,[4],0.897
same,normalized growth,[5],0.951
same,normalized growth,[6],0.89
same,normalized growth,[7],0.955
same,normalized growth,[8],0.951
CCCCCCCC/C=C\CCCCCCCC(=O)NCCO,normalized growth,[9],1.01
same,normalized growth,[17],1.01
same,normalized growth,[18],1
same,normalized growth,[10],1
same,normalized growth,[19],0.974
same,normalized growth,[20],1.02
same,normalized growth,[11],1
same,normalized growth,[12],0.994
same,normalized growth,[13],0.981
same,normalized growth,"locus YNL175C, strain NOP13, active compounds read low",0.963
same,normalized growth,[21],0.989
same,normalized growth,[22],1
same,normalized growth,[14],0.978
same,normalized growth,[23],0.999
CCCCCCCCCCCCCCCC(=O)NCCO,normalized growth,[17],1.02
same,normalized growth,[18],1.01
same,normalized growth,[19],1.02
same,normalized growth,[20],1.01
same,normalized growth,[11],1.01
same,normalized growth,"locus YMR307W, strain GAS1, active compounds read low",1
same,normalized growth,[21],1.03
same,normalized growth,[22],0.823 (active)
same,normalized growth,[23],1.02
same,normalized growth,[15],1.02
same,normalized growth,[16],0.999
